What all share (assay): log2 fold change, soluble protein after heating vs DMSO (PISA); higher = thermal stabilisation; K562 lysate, 10 uM; active = over 0.2 and 3.5 SD of the protein, either way, in both replicates (recomputed)
Compound in test [1]: C1=CC=C(C=C1)[C@H](COC2=CC3=C(C=C2)NC(=O)N3)NC(=O)C4=CC=CN(C4=O)CC5=CC(=C(C=C5)F)F
The essentials: (§1)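 Dounce homogenisation of K562 pellets in PBS pH 7.4 with 1 mM MgCl2 produced a crude extract, used at 1 mg/mL protein. Exposure to 10 μM compound lasted 30 min, and aliquots were then heated for 3 min across 48°C-58°C, pooled and brought to 0.5% NP-40 at 4°C. The supernatant after 21,000xg for 90 min was quantified by TMTpro 16plex LC-MS/MS with channel sums equalised. Duplicate values are given as log-two fold change in thermal stability relative to solvent controls.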

Compound in test [2]: CC1=C(SC2=C1C(=N[C@H](C3=NN=C(N32)C)CC(=O)N)C4=CC=C(C=C4)Cl)C
The essentials:
as §1

Compound in test [3]: CC1=C2C(=CC=C1)N=C(N(C2=O)C3=CC=CC=C3C)CN4C=NC5=C(N=CN=C54)N
The procedure, abridged:
as §1

Compound in test [4]: Cc1sc2c(c1C)C(c1ccc(Cl)cc1)=N[C@@H](CC(=O)OC(C)(C)C)c1nnc(C)n1-2
The essentials:
as §1

Compound in test [5]: c1ccc([C@@H]2C[C@H]2NC2CCNCC2)cc1
The essentials:
as §1

About 8,800 targets were measured; listed, in parts, are those with a hit and a random draw of the rest. About 0.5% of all pairs of compound and target were hits. A number with no mark means an inactive call.

Sequence of UniProt O60225 (O60225 whole entry, looked up): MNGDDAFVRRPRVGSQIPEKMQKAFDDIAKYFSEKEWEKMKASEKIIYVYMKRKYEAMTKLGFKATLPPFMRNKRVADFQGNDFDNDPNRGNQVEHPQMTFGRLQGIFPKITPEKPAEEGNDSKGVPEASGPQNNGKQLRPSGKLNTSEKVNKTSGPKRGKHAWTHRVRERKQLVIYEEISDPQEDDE
Sequence of UniProt P50225 (P50225 whole entry, looked up): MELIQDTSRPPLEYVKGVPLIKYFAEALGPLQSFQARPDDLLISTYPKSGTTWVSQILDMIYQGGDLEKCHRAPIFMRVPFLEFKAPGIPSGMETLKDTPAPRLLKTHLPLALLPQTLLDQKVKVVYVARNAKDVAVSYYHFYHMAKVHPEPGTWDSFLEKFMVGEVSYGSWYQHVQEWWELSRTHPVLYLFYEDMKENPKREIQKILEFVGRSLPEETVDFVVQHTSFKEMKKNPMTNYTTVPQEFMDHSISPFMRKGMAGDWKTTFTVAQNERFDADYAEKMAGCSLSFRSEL
Sequence of UniProt O95793 (O95793 whole entry, looked up): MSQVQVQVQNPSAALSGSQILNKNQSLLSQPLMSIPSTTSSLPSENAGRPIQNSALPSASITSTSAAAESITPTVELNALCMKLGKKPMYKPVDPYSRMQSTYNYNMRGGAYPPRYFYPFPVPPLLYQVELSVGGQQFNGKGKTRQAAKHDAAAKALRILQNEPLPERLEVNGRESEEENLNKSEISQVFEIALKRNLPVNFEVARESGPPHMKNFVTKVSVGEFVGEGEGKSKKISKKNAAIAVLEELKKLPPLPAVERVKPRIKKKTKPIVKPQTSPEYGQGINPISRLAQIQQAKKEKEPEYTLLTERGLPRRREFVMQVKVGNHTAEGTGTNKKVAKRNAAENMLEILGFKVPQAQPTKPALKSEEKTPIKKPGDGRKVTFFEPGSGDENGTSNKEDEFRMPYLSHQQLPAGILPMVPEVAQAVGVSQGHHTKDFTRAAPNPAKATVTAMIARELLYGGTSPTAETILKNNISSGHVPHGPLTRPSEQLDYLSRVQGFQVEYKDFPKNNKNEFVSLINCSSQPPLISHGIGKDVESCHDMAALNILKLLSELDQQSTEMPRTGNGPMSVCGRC
Sequence of UniProt P62316 (P62316 whole entry, looked up): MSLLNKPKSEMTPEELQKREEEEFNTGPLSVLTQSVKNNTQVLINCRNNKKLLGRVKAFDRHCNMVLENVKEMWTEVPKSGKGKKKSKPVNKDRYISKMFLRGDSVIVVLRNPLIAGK
Sequence of UniProt Q96CQ1 (Q96CQ1 whole entry, looked up): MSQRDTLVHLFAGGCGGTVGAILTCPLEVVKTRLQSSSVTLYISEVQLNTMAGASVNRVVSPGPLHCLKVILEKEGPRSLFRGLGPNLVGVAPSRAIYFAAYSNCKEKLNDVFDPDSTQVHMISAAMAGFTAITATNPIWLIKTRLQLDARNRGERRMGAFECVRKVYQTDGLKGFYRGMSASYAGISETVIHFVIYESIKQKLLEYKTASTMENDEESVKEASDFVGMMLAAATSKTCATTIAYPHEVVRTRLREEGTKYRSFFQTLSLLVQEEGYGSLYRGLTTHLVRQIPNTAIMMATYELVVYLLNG
Sequence of UniProt Q96BD0 (Q96BD0 whole entry, looked up): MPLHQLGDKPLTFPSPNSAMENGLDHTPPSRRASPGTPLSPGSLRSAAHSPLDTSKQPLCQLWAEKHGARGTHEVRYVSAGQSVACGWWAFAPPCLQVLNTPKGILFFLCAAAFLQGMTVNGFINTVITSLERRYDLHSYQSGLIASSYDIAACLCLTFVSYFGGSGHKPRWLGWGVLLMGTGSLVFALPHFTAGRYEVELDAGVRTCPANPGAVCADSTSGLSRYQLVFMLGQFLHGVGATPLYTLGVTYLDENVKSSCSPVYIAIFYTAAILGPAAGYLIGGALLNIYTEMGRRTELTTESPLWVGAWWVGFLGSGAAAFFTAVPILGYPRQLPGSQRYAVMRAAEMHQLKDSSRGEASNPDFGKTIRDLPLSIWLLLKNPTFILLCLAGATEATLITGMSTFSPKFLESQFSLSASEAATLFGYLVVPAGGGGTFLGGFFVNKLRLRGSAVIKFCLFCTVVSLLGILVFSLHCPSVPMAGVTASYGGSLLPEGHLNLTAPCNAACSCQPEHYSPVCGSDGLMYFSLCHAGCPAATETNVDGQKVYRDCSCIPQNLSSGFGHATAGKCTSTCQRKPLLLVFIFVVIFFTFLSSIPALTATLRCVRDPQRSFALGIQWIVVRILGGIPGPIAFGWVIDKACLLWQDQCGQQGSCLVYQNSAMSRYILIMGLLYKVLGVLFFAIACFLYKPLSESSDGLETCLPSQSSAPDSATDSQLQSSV
Sequence of UniProt Q8TBC3 (Q8TBC3 whole entry, looked up): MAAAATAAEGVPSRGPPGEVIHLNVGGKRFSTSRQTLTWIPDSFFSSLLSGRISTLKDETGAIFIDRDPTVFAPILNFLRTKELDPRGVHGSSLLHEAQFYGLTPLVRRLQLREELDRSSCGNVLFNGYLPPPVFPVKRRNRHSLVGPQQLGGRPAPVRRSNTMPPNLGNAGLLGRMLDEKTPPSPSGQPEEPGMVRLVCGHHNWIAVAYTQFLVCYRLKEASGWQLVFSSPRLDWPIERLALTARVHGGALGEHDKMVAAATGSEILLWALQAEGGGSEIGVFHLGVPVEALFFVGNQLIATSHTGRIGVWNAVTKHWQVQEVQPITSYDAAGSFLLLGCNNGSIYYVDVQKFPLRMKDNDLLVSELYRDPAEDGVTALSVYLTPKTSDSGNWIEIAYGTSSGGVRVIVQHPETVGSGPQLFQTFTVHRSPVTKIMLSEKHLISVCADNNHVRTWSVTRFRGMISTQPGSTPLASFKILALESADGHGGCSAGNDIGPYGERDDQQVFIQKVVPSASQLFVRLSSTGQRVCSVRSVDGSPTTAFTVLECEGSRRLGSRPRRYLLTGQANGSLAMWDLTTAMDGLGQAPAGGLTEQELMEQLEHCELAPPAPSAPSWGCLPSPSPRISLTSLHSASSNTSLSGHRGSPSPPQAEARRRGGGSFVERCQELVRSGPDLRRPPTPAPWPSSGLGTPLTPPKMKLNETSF
Sequence of UniProt Q15544 (Q15544 whole entry, looked up): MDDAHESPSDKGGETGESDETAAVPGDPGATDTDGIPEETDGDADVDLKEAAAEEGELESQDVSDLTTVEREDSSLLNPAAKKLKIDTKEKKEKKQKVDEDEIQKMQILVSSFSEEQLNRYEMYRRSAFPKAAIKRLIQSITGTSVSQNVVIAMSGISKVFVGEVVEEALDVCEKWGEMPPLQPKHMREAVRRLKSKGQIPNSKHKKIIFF
Sequence of UniProt Q6NXT4 (Q6NXT4 whole entry, looked up): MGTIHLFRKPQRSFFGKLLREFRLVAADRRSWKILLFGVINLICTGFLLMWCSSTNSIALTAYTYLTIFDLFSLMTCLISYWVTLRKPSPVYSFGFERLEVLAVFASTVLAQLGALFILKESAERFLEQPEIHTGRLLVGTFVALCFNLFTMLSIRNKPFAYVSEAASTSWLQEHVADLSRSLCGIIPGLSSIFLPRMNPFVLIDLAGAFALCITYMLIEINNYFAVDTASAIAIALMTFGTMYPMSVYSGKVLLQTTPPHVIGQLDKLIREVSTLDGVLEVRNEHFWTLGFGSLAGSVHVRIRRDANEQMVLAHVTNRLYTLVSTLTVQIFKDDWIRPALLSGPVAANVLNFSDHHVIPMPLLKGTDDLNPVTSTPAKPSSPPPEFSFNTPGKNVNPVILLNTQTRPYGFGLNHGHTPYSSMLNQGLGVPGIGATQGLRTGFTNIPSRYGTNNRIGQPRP
Sequence of UniProt Q99963 (Q99963 whole entry, looked up): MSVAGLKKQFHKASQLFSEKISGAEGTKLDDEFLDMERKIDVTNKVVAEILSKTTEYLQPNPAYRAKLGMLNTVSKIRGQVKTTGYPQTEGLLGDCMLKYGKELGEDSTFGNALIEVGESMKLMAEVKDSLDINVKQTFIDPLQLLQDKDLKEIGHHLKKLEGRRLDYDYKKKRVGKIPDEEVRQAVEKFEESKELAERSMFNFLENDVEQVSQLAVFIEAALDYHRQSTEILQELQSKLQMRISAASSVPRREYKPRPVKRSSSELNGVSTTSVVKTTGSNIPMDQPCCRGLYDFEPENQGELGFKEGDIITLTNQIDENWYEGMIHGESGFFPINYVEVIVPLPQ
Sequence of UniProt Q9H668 (Q9H668 whole entry, looked up): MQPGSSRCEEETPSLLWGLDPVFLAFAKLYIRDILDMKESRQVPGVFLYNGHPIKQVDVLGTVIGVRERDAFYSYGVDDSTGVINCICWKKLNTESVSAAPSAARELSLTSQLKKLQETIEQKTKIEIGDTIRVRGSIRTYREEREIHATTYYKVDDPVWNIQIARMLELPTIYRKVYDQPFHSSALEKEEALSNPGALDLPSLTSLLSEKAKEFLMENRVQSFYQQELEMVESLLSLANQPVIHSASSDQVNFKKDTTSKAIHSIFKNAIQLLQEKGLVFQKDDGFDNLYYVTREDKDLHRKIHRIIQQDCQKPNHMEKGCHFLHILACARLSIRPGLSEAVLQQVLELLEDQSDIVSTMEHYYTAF
Sequence of UniProt O95149 (O95149 whole entry, looked up): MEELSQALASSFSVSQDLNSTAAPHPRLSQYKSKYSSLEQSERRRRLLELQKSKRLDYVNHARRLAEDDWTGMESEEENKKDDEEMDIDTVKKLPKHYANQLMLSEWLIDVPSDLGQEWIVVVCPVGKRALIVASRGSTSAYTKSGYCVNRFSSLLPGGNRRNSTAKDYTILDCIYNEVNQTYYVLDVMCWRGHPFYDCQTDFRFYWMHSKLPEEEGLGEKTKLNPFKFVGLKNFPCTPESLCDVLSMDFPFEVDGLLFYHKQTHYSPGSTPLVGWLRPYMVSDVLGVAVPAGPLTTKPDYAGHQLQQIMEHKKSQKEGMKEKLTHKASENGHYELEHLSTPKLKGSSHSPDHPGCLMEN
Sequence of UniProt Q15506 (Q15506 whole entry, looked up): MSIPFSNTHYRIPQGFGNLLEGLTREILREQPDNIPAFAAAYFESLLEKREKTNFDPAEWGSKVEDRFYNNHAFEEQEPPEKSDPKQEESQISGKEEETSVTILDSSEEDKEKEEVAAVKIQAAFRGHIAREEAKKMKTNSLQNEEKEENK
Sequence of UniProt B2RUZ4 (B2RUZ4 whole entry, looked up): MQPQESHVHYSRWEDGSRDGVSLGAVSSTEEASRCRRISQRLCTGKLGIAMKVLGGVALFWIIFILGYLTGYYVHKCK

Consider SNRPD2 (UniProt P62316), for which the log2 fold change was 0.039 in test [1]; -0.021 in test [2]; 0.028 in test [3]; -0.009 in test [4]; -0.068 in test [5].

Take SMARCAD1 isoform 2 (UniProt Q9H4L7): the log2 fold change was -0.006 in test [1]; -0.036 in test [2]; 0.014 in test [3]; 0.014 in test [4]; 0.035 in test [5].

On to SHKBP1 (UniProt Q8TBC3), for which the log2 fold change was 0.016 in test [1]; 0.02 in test [2]; 0.077 in test [3]; -0.027 in test [4]; 0.007 in test [5].

Turning to SF3B6 (UniProt Q9Y3B4), the log2 fold change in test [1] was 0.052; in test [2] it was -0.032; in test [3], -0.184; in test [4], 0.014; in test [5], 0.

As to SRGN (UniProt P10124), the log2 fold change was 0.101 in test [1]; 0.14 in test [2]; 0.063 in test [3]; -0.03 in test [4]; -0.196 in test [5].

As to SPA17 (UniProt Q15506), the log2 fold change in test [1] was 0.057; in test [2], -0.064; in test [3], -0.006; in test [4], -0.132; in test [5], -0.364.

As to SULT1A1 (UniProt P50225), the log2 fold change is -0.022 in test [1]; -0.02 in test [2]; 0 in test [3]; 0.051 in test [4]; 0.088 in test [5].

Turning to SNRPF (UniProt P62306), the log2 fold change is 0.04 in test [1]; -0.084 in test [2]; -0.12 in test [3]; -0.103 in test [4]; -0.206 in test [5].

As for SH3GL3 isoform 3 (UniProt Q99963), the log2 fold change in test [1] is 0.024; in test [2] it was 0.033; in test [3] it was 0.133; in test [4], -0.169; in test [5], -0.416.

Consider SMPD2 (UniProt O60906), for which the log2 fold change in test [4] was -0.244; in test [5], -0.05.

As to STN1 (UniProt Q9H668), the log2 fold change was -0.125 in test [1], 0.073 in test [2], -0.115 in test [3] and -0.049 in test [5].

Turning to SSX5 isoform 2 (UniProt O60225), the log2 fold change in test [1] was 0.022; in test [2] it was 0.03; in test [3], -0.157; in test [5], -0.253.

Regarding SIX5 (UniProt Q8N196), the log2 fold change in test [1] is -0.011; in test [2], 0.034; in test [4] it was -0.037; in test [5], 0.209.

In the case of STK17A (UniProt Q9UEE5), the log2 fold change in test [5] is 0.148.

Regarding SLC22A18 (UniProt Q96BI1), the log2 fold change was 0.07 in test [1], 0.048 in test [2], -0.036 in test [3] and -0.088 in test [5].

Take SLC25A36 (UniProt Q96CQ1): the log2 fold change in test [3] is 0.013; in test [4] it was 0.035; in test [5], 0.

Turning to SRC isoform 2 (UniProt P12931), the log2 fold change is -0.052 in test [1], -0.412 (active) in test [2], -0.105 in test [4] and 0.017 in test [5].

Take TAF11 (UniProt Q15544): the results for the log2 fold change in test [3], in test [4] and in test [5] were 0, -0.16 and -0.073, respectively.

With SHC1 (UniProt P29353), the log2 fold change in test [5] is 0.201.

Turning to TARDBP (UniProt K7EN94), the log2 fold change in test [3] was 0.319.

STAU1 isoform 3 (UniProt O95793): the log2 fold change was 0.19 in test [1], 0.043 in test [2] and 0.081 in test [5].

STK17B (UniProt O94768): the log2 fold change in test [4] is -0.029.

Consider STK38L (UniProt Q9Y2H1), for which the log2 fold change in test [4] was -0.031.

On to SLCO4A1 (UniProt Q96BD0), for which the log2 fold change was 0.203 in test [1], -0.372 in test [2] and -0.013 in test [5].

Turning to SLC35A3 isoform 2 (UniProt Q9Y2D2), the log2 fold change in test [3] was 0.008; in test [5] it was -0.57.

For SHB (UniProt Q15464), the figures for the log2 fold change in test [4] and in test [5] were 0.033 and 0.086, respectively.

Take STK26 isoform 3 (UniProt Q9P289): the log2 fold change in test [4] was 0.166.

As for SZT2 (UniProt Q5T011), the log2 fold change in test [1] was -0.285; in test [2] it was -0.066; in test [4], -0.148; in test [5] it was 0.105.

Consider SNAP23 isoform 2 (UniProt O00161), for which the log2 fold change in test [3] was 0.045; in test [5], -0.038.

For the target SNRPD2 (UniProt K7EJB5), the log2 fold change in test [3] is 0.024; in test [4] it was -0.047.

Turning to SLC40A1 (UniProt Q9NP59), the values for the log2 fold change in test [3], in test [4] and in test [5] were 0.013, -0.107 and -0.205, respectively.

Take SLC12A6 isoform 2 (UniProt Q9UHW9): the log2 fold change in test [4] was -0.179.

With SPPL2A (UniProt Q8TCT8), the log2 fold change was -0.148 in test [1], 0.118 in test [2], 0.087 in test [3] and 0.098 in test [5].

For the target SIN3B (UniProt O75182), the log2 fold change is -0.129 in test [3] and 0.052 in test [5].

In the case of SNUPN (UniProt O95149), the log2 fold change was -0.013 in test [1], -0.018 in test [2], 0.047 in test [3] and -0.02 in test [5].

For SMIM1 (UniProt B2RUZ4), the log2 fold change in test [1] is 0.053; in test [2], -0.054; in test [5], -0.028.

Turning to SKP2 (UniProt Q13309), the log2 fold change is -0.015 in test [3], -0.003 in test [4] and 0.001 in test [5].

Regarding SMARCA4 isoform 4 (UniProt P51532), the log2 fold change in test [4] is -0.007; in test [5] it was 0.131.

For the target SLC41A1 (UniProt Q8IVJ1), the log2 fold change in test [5] is -0.016.

With STAR (UniProt P49675), the log2 fold change is 0.048 in test [3], -0.077 in test [4] and -0.028 in test [5].

For SNAPC2 (UniProt Q13487), the log2 fold change in test [1] was 0.107; in test [2], 0.302; in test [4] it was 0.101; in test [5], 0.004.

Regarding SLC30A6 isoform 2 (UniProt Q6NXT4), the log2 fold change in test [1] was 0.033; in test [2], -0.046; in test [3], 0.116; in test [5] it was -0.059.

Values taken from the supplement of paper PMC10849652.
